Assay outcomes (PubChem)
In the library only some 28% were active in any assay of this set; here they are far more common.
CYP2C9 inh – human CYP2C9 inhibition; P11712; CYP2C9 Supersomes, luciferin-H conversion, luminescence; inhibition, % at 5 µM; hit rate 20% among 96,000;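 active = blocking of liver enzyme CYP2C9 beyond about 50% at 5 µM, limit read from the data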
PLK1 kinase inh – blocks human PLK1 kinase activity. hit rate 0.53% among 97,000. P53350. inhibition, % at 10 µM. recombinant PLK1 kinase, TR-FRET peptide phosphorylation. AID 619;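 active = inhibition of 50% or more in the single-concentration screen; inactive = inhibition below 50%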;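 note: 0% = DMSO max control and 100% = H-89 dihydrochloride min control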
PLK1 PBD inh – inhibitors of human Plk1 polo box domain binding; P53350; Plk1 PBD phosphopeptide binding, fluorescence polarization; inhibition, %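 (tested at about 20 µM)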; hit rate 0.13% among 97,000; in the data active = inhibition above about 34%, passing the limit was not always enough
CYP2C9 act – activators of human CYP2C9 | P11712 | recombinant CYP2C9, luciferin-H conversion, luminescence; hits give high values; factor 1 = untreated enzyme, 0 = blocked | activation factor at 5 µM | hit rate 1.4% among 96,000;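 active = activation factor of 2 or more for CYP2C9 at a 5 µM dose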;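 note: 0 = sulfaphenazole-blocked wells and 1 = vehicle-only wells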
CYP2C19 inhib – blocks human cytochrome P450 2C19. P33261. CYP2C19 Supersomes, luciferin-H EGE luminescence, 30 min. inhibition, % at 5 µM. hit rate 21% among 96,000;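 active = CYP2C19 inhibition above a set limit at 5 µM in the primary screen, cut at about 50% in these data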;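 note: plate controls were negative control wells for no effect and 2.5 mM tranylcypromine positive control for full effect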
Target sequence (P33261 whole entry, looked up): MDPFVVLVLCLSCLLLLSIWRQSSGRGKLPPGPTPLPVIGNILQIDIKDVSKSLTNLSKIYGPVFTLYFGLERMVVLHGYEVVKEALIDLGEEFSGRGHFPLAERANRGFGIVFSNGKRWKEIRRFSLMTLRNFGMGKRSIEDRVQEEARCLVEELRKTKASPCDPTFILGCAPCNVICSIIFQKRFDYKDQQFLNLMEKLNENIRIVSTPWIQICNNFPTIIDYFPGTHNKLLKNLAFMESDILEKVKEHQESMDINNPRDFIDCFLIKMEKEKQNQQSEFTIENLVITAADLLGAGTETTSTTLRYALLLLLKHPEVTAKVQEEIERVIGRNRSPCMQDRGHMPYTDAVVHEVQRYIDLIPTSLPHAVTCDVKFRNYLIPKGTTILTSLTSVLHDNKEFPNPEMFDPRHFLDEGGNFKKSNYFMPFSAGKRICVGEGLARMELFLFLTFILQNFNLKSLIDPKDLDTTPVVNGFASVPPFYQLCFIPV
CYP2C19 activ – cytochrome P450 2C19 (human) activation | P33261 | recombinant CYP2C19, luciferin-H EGE luminescence; hits give high values; 0 = fully inhibited enzyme, 1 = untreated enzyme | activation factor at 5 µM | 96,000 tested, under 10 active | AID 1025;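 active = activation factor of at least 2 at 5 µM in the primary screen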;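 note: 0 = wells with 2.5 mM tranylcypromine and 1 = vehicle-only wells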
* = called active by the depositor; . = not tested or not shown.

SMILES	CYP2C9 inh	PLK1 kinase inh	PLK1 PBD inh	CYP2C9 act	CYP2C19 inhib	CYP2C19 activ
CC1(C)Cc2c(c(N3CCOCC3)nc3sc4c(NCc5ccccc5)nnnc4c23)CS1	98*	-9	-14	0	57*	0.4
CCn1c(=O)n(CC(=O)N2CC(C)CC(C)C2)c(=O)c2ccccc21 (centres undefined)	3	-3	1	1	25	0.7
CCOc1ccc(CCNS(=O)(=O)c2cnc[nH]2)cc1OCC	94*	.	.	0.1	68*	0.3
O=C(COC(=O)c1ccco1)Nc1cccc(Br)c1	45	1	13	0.6	16	0.8
Cc1c(NC(=O)c2cnn3c2NC(c2ccco2)CC3C(F)(F)F)c(=O)n(-c2ccccc2)n1C (centres undefined)	18	-18	-6	0.8	-12	1.1
COc1ccc(C2CC(=O)c3cnc(NC(=O)c4ccccc4)nc3C2)c(OC)c1 (centres undefined)	48	-7	3	0.5	47	0.5
CC1CCN(CC(O)COC2CCC(C(C)(C)C)CC2)CC1 (centres undefined)	-8	-1	-17	1.1	5	0.9
Cc1nc2c(C(=O)N3CCCCC3)cnn2c(C)c1Cc1ccccc1F	10	-6	-12	0.9	79*	0.2
CCC(C)NC(=O)CSc1nc2n[nH]c(C)c2c(=N)n1-c1ccc(OC)cc1 (centres undefined)	-4	-14	5	1	5	0.9
COc1ccc(-c2ccc(C3C(C#N)=C(N)Oc4n[nH]c(C)c43)o2)cc1 (centres undefined)	32	36	-13	0.7	22	0.8
C=CCn1c(SCC(=O)Nc2cc(C)ccc2C)nnc1-c1cnccn1	3	4	-2	1	83*	0.2
Cc1cc(Nc2ccccc2)n(-c2cccc(Cl)c2)n1	78*	1	-3	0.2	80*	0.2
COc1cccc(C2=CC(c3ccc(N(C)C)cc3)n3ncnc3N2)c1 (centres undefined)	53*	-10	-7	0.5	30	0.7
COc1ccc(S(=O)(=O)N2CCN(Cc3ccc4c(c3)OCO4)CC2)c2ccccc12	74*	-22	-22	0.3	89*	0.1
CCOC(=O)c1cc2c(C(F)(F)F)cc(-c3ccccc3)nc2o1	25	-5	-2	0.7	7	0.9
O=C(Nc1nnc(CCc2ccccc2)s1)c1ccco1	26	27	-11	0.7	27	0.7
C=CCNC(=O)C1CCN(c2nc(C)cc(-c3ccccc3)n2)CC1	77*	-20	-12	0.2	82*	0.2
O=C(Nc1nc(=O)c2ccccc2s1)c1ccccc1	-2	-6	-17	1	-8	1.1
O=C(Cn1cnc2ccccc21)OCC(=O)N1CCc2ccccc2C1	7	.	.	0.9	5	0.9
COc1ccc(OC(C)C(=O)Nc2cccc(OC)c2)cc1 (centres undefined)	75*	-2	16	0.3	87*	0.1
Cc1ccc(C)c(OCCCCn2cnc3ccccc3c2=O)c1	-4	-10	11	1	31	0.7
N#CC1=C2C=CC=CN2CC1=O	10	8	11	0.9	-7	1.1
C=C1CSc2nc(=O)c3c4c(sc3n21)CCCC4	6	-9	-4	0.9	10	0.9
Cn1c2ccccc2c2nn(-c3ccccc3)c(=O)cc21	30	.	.	0.7	71*	0.3
O=S(=O)(c1ccccc1)c1cnc(-c2cccnc2)nc1-c1ccc(Cl)c(Cl)c1	64*	-15	-30	0.4	72*	0.3
SMILES	CYP2C9 inh	PLK1 kinase inh	PLK1 PBD inh	CYP2C9 act	CYP2C19 inhib	CYP2C19 activ
CCC(C)(C)n1nnnc1C(c1ccc(OC)c(OC)c1)N1CCN(c2ccccc2)CC1 (centres undefined)	71*	-11	-21	0.3	68*	0.3
Cc1cnc(C(=O)OCC(=O)Nc2cccc(Cl)c2)cn1	-2	-2	-8	1	40	0.6
Oc1ccc(-c2n[nH]c(=S)n2Cc2ccco2)cc1	68*	4	2	0.3	31	0.7
CCOC(=O)C(C(=O)Nc1cccc(C)n1)C1CCCCC1 (centres undefined)	82*	0	11	0.2	80*	0.2
COc1ccc(-c2noc(CCC(=O)Nc3cc(Cl)c(OC)cc3OC)n2)cc1	54*	-8	0	0.5	82*	0.2
CCOC(=O)c1oc2ccccc2c1CN1CCN(C(=O)c2ccccc2)CC1	46	.	.	0.5	43	0.6
COc1ccc(NC(=O)CCc2ccccc2)cc1NC(=O)c1ccco1	66*	-12	-14	0.3	62*	0.4
Cn1c(CCNC(=O)c2ccc(Cl)c(Cl)c2)nnc1SCc1ccc(Cl)c(Cl)c1	16	-6	5	0.8	3	1
Clc1ccc(CN2C3=NCCN3c3ccccc32)cc1	3	3	1	1	21	0.8
CCCCn1c(=NC(=O)c2cccnc2)c(C#N)cc2c(=O)n3cccc(C)c3nc21	-2	-20	-3	1	1	1
CCN(CC)C(=O)Cn1cnc([N+](=O)[O-])n1	-8	-15	8	1.1	-5	1
Cc1ccc2nc(-c3ccccc3)cc(C(=O)NCCCn3ccnc3)c2c1	98*	-7	10	0	81*	0.2
CN(C)S(=O)(=O)c1ccc(C(=O)OCC(=O)Nc2ccccc2OC(F)F)cc1	58*	-10	-40	0.4	8	0.9
CCCc1cc2c(cc1NC(=O)c1ccccc1Cl)OCO2	49	-7	5	0.5	94*	0.1
CCOC(=O)c1[nH]c2ccccc2c1NC(=O)C(C)(C)C	40	-14	5	0.6	2	1
COC(=O)C1=C(C)N(C)C(C)=C(C(=O)OC)C1c1ccc(Cl)cc1	58*	13	0	0.4	28	0.7
c1ccc(CSc2nnc(-c3cccnc3)o2)cc1	.	-7	10	.	.	.
O=C(Nc1c(Cl)cc(Cl)cc1-c1nc2ccccc2s1)c1ccc(Br)o1	55*	-15	39	0.4	11	0.9
CCCCN(c1ccccc1)c1ncnc2nc[nH]c12	-18	.	.	1.2	-4	1
O=c1cc(CN2CCN(c3ccccc3O)CC2)nc2sccn12	12	-11	-18	0.9	6	0.9
Clc1ccc(NCc2nnc3n2CCCCC3)cc1	2	-9	2	1	55*	0.5
